From PubChem BioAssay (Tox21)
Records with an inconclusive call do not appear. Activity calls are given as the source filed them. Unless noted, calls follow the shape of the dose curve; as a rule, active = well fitted curve in the direction sought with a large enough effect in the repeat runs; inconclusive = weak or mixed curves; inactive = no such curve, though single readings can be large; an effect the other way counts as inactive or inconclusive.

How the values were obtained:
[1] = qHTS assay to identify small molecule antagonists of the sonic hedgehog signaling (Shh) pathway (AID 1259369; calls by dose curve; also: nearly all actives have a fitted effect of over 45% in size; also: potency is read from the fitted curve at half-maximal effect)
In short: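 Screening used 3T3Gli1-Luc cells at 2,000 per well, compounds delivered in DMSO, and conditioned medium as agonist stimulus; plates incubated 24hr at 37 C and 5% CO2 before a 30min luciferase step.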

[2] = target: Estrogen receptor beta (Homo sapiens) (UniProt Q92731); assay: qHTS assay to identify small molecule agonists of the estrogen receptor beta (ER-beta) signaling pathway (AID 1259377; active = well fitted activation curve with a large enough effect in the signal ratio in the repeat runs, not every such curve was filed as active; the % refers to the signal ratio)
Sequence of Estrogen receptor beta (Homo sapiens) (Q92731 whole entry, looked up): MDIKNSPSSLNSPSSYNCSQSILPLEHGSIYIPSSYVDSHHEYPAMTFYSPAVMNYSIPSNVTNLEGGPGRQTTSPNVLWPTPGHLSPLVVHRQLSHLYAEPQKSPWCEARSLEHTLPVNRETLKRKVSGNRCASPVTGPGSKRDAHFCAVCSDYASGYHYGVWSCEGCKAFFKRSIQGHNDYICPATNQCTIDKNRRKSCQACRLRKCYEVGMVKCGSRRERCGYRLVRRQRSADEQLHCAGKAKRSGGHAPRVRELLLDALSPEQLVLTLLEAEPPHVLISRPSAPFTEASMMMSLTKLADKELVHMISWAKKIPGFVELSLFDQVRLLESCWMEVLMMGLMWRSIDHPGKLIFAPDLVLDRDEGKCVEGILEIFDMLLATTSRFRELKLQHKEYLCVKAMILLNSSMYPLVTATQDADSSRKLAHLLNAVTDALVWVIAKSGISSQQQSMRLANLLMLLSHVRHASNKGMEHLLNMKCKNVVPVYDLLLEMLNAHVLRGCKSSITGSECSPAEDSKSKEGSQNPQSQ
In short: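 Ratiometric beta-lactamase FRET read-out came after 2 h substrate loading at room temperature. It followed 16 h compound treatment at 37C of GripTite HEK293T cells carrying a UAS-bla reporter, plated in 2% charcoal-stripped FBS medium.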

[3] = target: Estrogen receptor beta (Homo sapiens) (UniProt Q92731); assay: qHTS assay to identify small molecule antagonists of the estrogen receptor beta (ER-beta) signaling pathway (AID 1259378; active = well fitted inhibition curve with a large enough effect in the signal ratio in the repeat runs, not every such curve was filed as active; the % refers to the signal ratio; also: potency is read from the fitted curve at half-maximal effect)
In short: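 ER-beta-UAS-bla HEK293T (GripTite) cells in 2% charcoal-stripped FBS medium were preincubated 6 hr at 37C, dosed with compound, then stimulated with 1 nM E2 (final) for 16 hr; beta-lactamase reporter read by B/G FRET fluorescence after 2 hr substrate loading.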

[4] = qHTS assay to identify small molecule agonists of the estrogen receptor beta (ER-beta) signaling pathway - cell viability counter screen (AID 1259380); also: nearly all actives have a fitted effect of over 30% in size; also: potency is read from the fitted curve at half-maximal effect
In short: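 Viability of ER-beta-UAS-bla HEK293T cells was determined by CellTiter-Glo luminescence following 16 hr treatment with test compounds at 37C.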

[5] = qHTS assay to identify small molecule antagonists of the estrogen receptor beta (ER-beta) signaling pathway - cell viability counter screen (AID 1259382); also: nearly all actives have a fitted effect of over 55% in size; also: potency is read from the fitted curve at half-maximal effect
In short: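 Tox21 10K library tested in qHTS format on ER-beta-bla HEK293T cells stimulated with 1nM E2; 16 hr treatment at 37C. Same-well CellTiter-Glo luminescence served as the cell viability measure.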

[6] = target: Estrogen receptor (Homo sapiens) (UniProt P03372); assay: qHTS assay to identify small molecule agonists of the estrogen receptor alpha (ER-alpha) signaling pathway in the presence of an antagonist (AID 1259383; calls by dose curve; also: top concentration of the series differs between compounds; nearly all actives have a fitted effect of over 15% in size)
Sequence of Estrogen receptor (Homo sapiens) (P03372 whole entry, looked up): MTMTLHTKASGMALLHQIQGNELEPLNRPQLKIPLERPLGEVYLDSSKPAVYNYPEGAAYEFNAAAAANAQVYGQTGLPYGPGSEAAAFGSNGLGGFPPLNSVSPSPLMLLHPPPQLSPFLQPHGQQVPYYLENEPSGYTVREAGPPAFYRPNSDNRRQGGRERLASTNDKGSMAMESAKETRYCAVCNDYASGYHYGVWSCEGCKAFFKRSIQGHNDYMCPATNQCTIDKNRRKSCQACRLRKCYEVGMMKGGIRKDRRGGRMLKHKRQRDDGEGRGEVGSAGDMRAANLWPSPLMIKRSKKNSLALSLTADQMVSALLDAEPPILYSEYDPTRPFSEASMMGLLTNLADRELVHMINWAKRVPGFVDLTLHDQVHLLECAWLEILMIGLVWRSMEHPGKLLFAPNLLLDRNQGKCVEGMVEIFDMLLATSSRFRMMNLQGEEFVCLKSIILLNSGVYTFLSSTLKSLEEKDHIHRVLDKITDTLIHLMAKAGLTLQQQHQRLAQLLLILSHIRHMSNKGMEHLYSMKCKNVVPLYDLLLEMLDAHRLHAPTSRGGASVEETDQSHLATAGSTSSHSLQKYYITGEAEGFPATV
In short: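 In VM7Luc4E2 cells, 4,000 per well, compounds at 15 concentrations were co-incubated 22hr at 37C with 10.0nM final ICI-182,780. Luminescence from the stably transfected 4×ERE-luciferase reporter was recorded 30min after ONE-Glo addition.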

[7] = qHTS assay to identify small molecule agonists or antagonists of the thyroid stimulating hormone receptor (TSHR) signaling pathway - wild type cell line counter screen (AID 1259384; calls by dose curve)
In short: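 Wild-type HEK293 cells were plated 18 h at 37 C/5% CO2, pin-dosed with compound plus Ro20-1724 medium, held 30 min at room temperature, then given cAMP-d2 and anti-cAMP-cryptate; fluorescence was read after 1 h. Fifteen concentrations, triplicate.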

[8] = target: Thyrotropin receptor (Homo sapiens) (UniProt P16473); assay: qHTS assay to identify small molecule antagonists of the thyroid stimulating hormone receptor (TSHR) signaling pathway (AID 1259385; calls by dose curve; also: nearly all actives have a fitted effect of over 20% in size; also: potency is read from the fitted curve at half-maximal effect)
Sequence of Thyrotropin receptor (Homo sapiens) (P16473 whole entry, looked up): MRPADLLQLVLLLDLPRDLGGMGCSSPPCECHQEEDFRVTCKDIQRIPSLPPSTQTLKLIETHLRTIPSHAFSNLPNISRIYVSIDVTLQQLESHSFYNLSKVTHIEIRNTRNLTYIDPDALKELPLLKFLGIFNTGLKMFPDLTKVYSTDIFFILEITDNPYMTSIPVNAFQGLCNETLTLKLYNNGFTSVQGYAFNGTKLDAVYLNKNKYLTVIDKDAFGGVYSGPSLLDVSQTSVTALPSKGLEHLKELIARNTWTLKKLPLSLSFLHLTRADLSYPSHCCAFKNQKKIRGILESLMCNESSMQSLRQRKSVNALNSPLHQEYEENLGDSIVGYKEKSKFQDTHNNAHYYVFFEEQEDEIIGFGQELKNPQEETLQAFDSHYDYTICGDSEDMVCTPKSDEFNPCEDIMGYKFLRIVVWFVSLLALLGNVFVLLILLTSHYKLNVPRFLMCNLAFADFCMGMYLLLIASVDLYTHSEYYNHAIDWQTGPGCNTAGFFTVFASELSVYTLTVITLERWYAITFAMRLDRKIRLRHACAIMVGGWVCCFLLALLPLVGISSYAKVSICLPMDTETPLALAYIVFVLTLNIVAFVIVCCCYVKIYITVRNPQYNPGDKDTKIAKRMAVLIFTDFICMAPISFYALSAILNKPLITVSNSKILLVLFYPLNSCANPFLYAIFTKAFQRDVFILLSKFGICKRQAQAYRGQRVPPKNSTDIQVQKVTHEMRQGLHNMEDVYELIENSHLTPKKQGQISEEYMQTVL
In short: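 TSHR-HEK293 cells were plated and held 18 h at 37C/5% CO2, then given compound plus Ro20-1724 and stimulated with TSH at 1.5 ng/mL final. After 30 min at room temperature, cAMP was detected with cAMP-d2/anti-cAMP-cryptate (1 h) by fluorescence.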

[9] = qHTS assay to identify small molecule agonists of the estrogen receptor alpha (ER-alpha) signaling pathway in the presence of an antagonist - cell viability counter screen (AID 1259386);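 also: cells exposed to compounds for 22 h at 37 °C before the viability read; nearly all actives have a fitted effect of over 30% in size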; also: potency is read from the fitted curve at half-maximal effect
In short: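 Fluorescent CellTiter-Fluor viability signal from VM7Luc4E2 cells, with the reagent added during the final hour of a 22hr compound exposure at 37C in the presence of 10.0nM ICI-182,780.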

[10] = target: Progesterone receptor (Homo sapiens) (UniProt P06401); assay: qHTS assay to identify small molecule agonists of the progesterone receptor (PR) signaling pathway (AID 1346784; calls by dose curve; also: nearly all actives have a fitted effect of over 30% in size)
Sequence of Progesterone receptor (Homo sapiens) (P06401 whole entry, looked up): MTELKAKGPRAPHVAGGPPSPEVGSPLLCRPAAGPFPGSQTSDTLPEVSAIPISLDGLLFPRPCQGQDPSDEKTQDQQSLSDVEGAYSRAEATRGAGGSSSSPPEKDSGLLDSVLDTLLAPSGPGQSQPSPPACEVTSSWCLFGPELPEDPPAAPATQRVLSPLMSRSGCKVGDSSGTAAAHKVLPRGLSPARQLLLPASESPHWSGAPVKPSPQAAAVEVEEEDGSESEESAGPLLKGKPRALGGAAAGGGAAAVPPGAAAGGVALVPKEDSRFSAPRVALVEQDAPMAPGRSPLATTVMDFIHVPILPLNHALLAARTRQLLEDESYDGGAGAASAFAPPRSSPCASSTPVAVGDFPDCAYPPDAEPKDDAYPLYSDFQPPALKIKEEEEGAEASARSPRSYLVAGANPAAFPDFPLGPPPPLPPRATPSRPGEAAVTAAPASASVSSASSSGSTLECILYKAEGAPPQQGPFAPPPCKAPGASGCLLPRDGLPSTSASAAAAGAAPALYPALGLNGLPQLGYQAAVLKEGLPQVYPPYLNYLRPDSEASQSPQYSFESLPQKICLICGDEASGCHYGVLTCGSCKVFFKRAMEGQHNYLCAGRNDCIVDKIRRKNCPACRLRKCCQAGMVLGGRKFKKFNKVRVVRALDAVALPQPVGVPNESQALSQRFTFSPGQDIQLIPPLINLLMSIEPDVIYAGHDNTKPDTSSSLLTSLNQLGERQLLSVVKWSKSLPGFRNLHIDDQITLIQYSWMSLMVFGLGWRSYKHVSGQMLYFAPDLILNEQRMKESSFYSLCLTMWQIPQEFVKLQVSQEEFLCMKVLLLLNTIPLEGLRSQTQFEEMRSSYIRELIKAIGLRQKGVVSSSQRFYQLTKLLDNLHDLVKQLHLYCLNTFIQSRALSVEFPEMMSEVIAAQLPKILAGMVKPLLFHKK
In short: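 Agonist qHTS: compounds pinned onto 3,000 PR-UAS-bla HEK 293T cells per well in charcoal-stripped serum medium, 16hr at 37C, then beta-lactamase activity measured by LiveBLAzer FRET fluorescence after 2 hours at room temperature.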

[11] = target: Progesterone receptor (Homo sapiens) (UniProt P06401); assay: qHTS assay to identify small molecule antagonists of the progesterone receptor (PR) signaling pathway (AID 1346795; active = well fitted inhibition curve with a large enough effect in the signal ratio in the repeat runs, not every such curve was filed as active; the % refers to the signal ratio; also: potency is read from the fitted curve at half-maximal effect)
In short: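 Antagonist mode with agonist R5020 at 1 nM final and 16 hr incubation at 37C. Reporter was beta-lactamase driven by UAS in HEK293T (PR-UAS-bla), 2% charcoal-stripped serum; signal from LiveBLAzer FRET substrate, 2 hr at room temperature.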

[12] = qHTS assay to identify small molecule antagonists of the progesterone receptor (PR) signaling pathway - cell viability counter screen (AID 1346798); also: nearly all actives have a fitted effect of over 50% in size; also: potency is read from the fitted curve at half-maximal effect
In short: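 Cytotoxicity read as CellTiter-Glo luminescence (30 min, room temperature) in the same wells as the beta-lactamase readout. HEK293T PR-UAS-bla cells in charcoal-stripped 2% FBS received compound and R5020, then 16 h at 37C, 5% CO2.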

[13] = qHTS assay to identify small molecule agonists of the progesterone receptor (PR) signaling pathway - cell viability counter screen (AID 1346799; calls by dose curve; also: nearly all actives have a fitted effect of over 45% in size; also: potency is read from the fitted curve at half-maximal effect)
In short: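 Cytotoxicity measured by CellTiter-Glo luminescence (30 min, RT) in the same wells as the PR beta-lactamase agonist read. Those HEK293T cells had 16 h compound treatment at 37 C in 2% charcoal-stripped FBS medium.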

[14] = qHTS assay to identify small molecule antagonists of the TGF-beta/Smad signaling pathway - cell viability counter screen (AID 1346824); also: nearly all actives have a fitted effect of over 50% in size; also: potency is read from the fitted curve at half-maximal effect
In short: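 SBE-bla HEK 293T cells were plated overnight at 37 C, then given compounds in DMSO plus TGF-beta1 (added as 0.25 ng/mL solution) for 5 hr. After the bla read, CellTiter-Glo was added to the same wells and luminescence read after 30 min at room temperature.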

[15] = qHTS assay to identify small molecule agonists of the TGF-beta/Smad signaling pathway - cell viability counter screen (AID 1346829); also: nearly all actives have a fitted effect of over 45% in size; also: potency is read from the fitted curve at half-maximal effect
In short: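 In parallel with the Smad reporter read, viability of HEK 293T cells stably carrying SBE-bla is quantified by ATP luminescence following 5 hr compound treatment.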

[16] = qHTS assay to identify small molecule agonists of the TGF-beta/Smad signaling pathway (AID 1346859; active = well fitted activation curve with a large enough effect in the signal ratio in the repeat runs, not every such curve was filed as active; the % refers to the signal ratio; also: series mostly up to about 77 µM)
In short: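 Fluorescence (ex 405 nm; em 460 and 530 nm) was read 2 h after LiveBLAzer FRET substrate at RT. The preceding compound treatment of overnight-plated SBE-bla HEK293T cells lasted 5 h at 37 C.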

[17] = qHTS assay to identify small molecule agonists of the androgen receptor (AR) signaling pathway in the presence of an antagonist - cell viability counter screen (AID 1259379); also: nearly all actives have a fitted effect of over 25% in size; also: potency is read from the fitted curve at half-maximal effect
In short: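 In MDA-kb2 cells (human breast carcinoma, MMTV-luciferase), compounds at 15 concentrations plus 3.0uM nilutamide; 16 hr, 37C, 0% CO2; CellTiter-Fluor fluorescence read for viability.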

[18] = target: Thyrotropin-releasing hormone receptor (Homo sapiens) (UniProt P34981); assay: qHTS assay to identify small molecule antagonists of the thyrotropin-releasing hormone receptor (TRHR) signaling pathway (AID 1346877; active = well fitted inhibition curve with a large enough effect in the repeat runs, not every such curve was filed as active; also: series mostly up to about 51 µM)
Sequence of Thyrotropin-releasing hormone receptor (Homo sapiens) (P34981 whole entry, looked up): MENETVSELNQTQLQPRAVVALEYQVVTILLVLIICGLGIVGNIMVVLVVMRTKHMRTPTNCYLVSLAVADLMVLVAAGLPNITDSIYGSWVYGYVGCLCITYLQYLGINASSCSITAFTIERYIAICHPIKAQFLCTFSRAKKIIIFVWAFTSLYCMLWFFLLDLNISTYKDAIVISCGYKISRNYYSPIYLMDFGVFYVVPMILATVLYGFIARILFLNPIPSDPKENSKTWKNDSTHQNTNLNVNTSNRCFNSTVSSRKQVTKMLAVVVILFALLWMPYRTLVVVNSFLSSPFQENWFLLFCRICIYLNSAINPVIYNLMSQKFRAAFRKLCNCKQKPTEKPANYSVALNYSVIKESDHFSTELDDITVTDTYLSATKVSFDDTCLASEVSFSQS
In short: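 In this cell-based calcium flux format, HEK293 cells expressing TRHR received test compound for 5 min before the agonist TRH (1 nM final). Dye loading lasted 2 h at 37 °C.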

[19] = target: Androgen receptor (Homo sapiens) (UniProt P10275); assay: qHTS assay to identify small molecule agonists of the androgen receptor (AR) signaling pathway in the presence of an antagonist (AID 1259381; calls by dose curve; also: nearly all actives have a fitted effect of over 15% in size)
Sequence of Androgen receptor (Homo sapiens) (P10275 whole entry, looked up): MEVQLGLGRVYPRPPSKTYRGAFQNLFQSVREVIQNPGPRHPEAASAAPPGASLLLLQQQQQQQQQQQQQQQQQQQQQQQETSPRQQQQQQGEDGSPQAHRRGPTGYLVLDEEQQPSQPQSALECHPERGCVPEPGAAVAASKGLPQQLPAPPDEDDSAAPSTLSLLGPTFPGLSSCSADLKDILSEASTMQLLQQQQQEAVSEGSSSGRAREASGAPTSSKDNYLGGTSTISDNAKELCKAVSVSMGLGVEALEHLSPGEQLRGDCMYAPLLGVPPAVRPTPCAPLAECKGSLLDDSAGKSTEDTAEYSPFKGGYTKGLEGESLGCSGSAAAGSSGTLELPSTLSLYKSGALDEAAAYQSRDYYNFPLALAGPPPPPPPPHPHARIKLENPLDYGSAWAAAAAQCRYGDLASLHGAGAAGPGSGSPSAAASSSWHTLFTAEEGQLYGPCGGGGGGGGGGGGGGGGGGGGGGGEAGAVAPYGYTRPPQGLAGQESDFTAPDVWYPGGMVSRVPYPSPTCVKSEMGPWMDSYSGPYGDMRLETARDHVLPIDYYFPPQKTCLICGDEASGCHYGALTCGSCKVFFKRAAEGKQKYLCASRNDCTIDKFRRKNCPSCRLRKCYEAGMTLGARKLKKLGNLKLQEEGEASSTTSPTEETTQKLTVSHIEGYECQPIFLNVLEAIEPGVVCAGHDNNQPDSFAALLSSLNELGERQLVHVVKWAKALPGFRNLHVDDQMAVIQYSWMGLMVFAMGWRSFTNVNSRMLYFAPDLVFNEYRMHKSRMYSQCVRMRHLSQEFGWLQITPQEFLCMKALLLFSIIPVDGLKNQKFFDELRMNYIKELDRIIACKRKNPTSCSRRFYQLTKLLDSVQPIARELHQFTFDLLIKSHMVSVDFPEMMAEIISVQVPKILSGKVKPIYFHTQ
In short: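 Here, 15-concentration compound series were pin-transferred onto MDA-kb2 MMTV-luciferase cells already dosed with nilutamide (3.0uM final). After 16hr at 37C, ONE-Glo was added and luminescence read 30min later at room temperature.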

[20] = target: Thyrotropin-releasing hormone receptor (Homo sapiens) (UniProt P34981); assay: qHTS assay to identify small molecule agonists of the thyrotropin-releasing hormone receptor (TRHR) signaling pathway (AID 1346891; calls by dose curve; also: series mostly up to about 58 µM)
In short: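 Agonist-mode intracellular calcium readout: kinetic fluorescence over 3 min at 1 s intervals after compound addition to TRHR-HEK293 cells (18 h seeded, 2 h dye-loaded at 37 C). Fifteen concentrations, triplicates.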

Measured: Potency

O=[N+]([O-])c1ccc(CCl)cc1
not listed: [17] | [18] | [19] | [20]
inactive: all other assays above

CC1(C)[C@H](/C=C2\CCSC2=O)[C@@H]1C(=O)OCc1coc(Cc2ccccc2)c1
active: [1] 12.2 µM
not listed: [5] | [8] | [11] | [12] | [13] | [19] | [20]
inactive: all other assays above

Cc1ccc([N+](=O)[O-])[c]2c1[O][Hg]2
active: [1] 0.266 µM | [17] 13.3 µM | [4] 4.22 µM | [5] 5.31 µM | [8] 21.1 µM | [12] 4.22 µM | [13] 5.31 µM | [14] 19 µM | [15] 23.9 µM
inactive: [2] | [19] | [6] | [7] | [16]

CCNc1nc(NC(C)C(C)C)nc(SC)n1 (stereo unspecified)
active: [1] 4.86 µM
not listed: [6] | [7] | [8] | [11] | [16] | [18] | [19] | [20]
inactive: all other assays above

COP(=S)(NC(C)C)Oc1ccc(C)cc1[N+](=O)[O-] (stereo unspecified)
active: [3] 30.6 µM | [11] 7.7 µM
not listed: [5] | [6] | [9] | [13] | [19]
inactive: all other assays above

COCCC#N
not listed: [4] | [6] | [8] | [17] | [18] | [19] | [20]
inactive: all other assays above

CN1[C@@H]2CC[C@H]1CC(O)C2 (stereo partly specified)
not listed: [5] | [7] | [8] | [18] | [19]
inactive: all other assays above

CNC(=O)Oc1cc(C)cc(C(C)C)c1
not listed: [4] | [7] | [8] | [12] | [13] | [19]
inactive: all other assays above

COP(=O)(OC)Oc1ccc([N+](=O)[O-])cc1
not listed: [9] | [10] | [11] | [13] | [17] | [19]
inactive: all other assays above

CC(C)[C@@H](Nc1ccc(C(F)(F)F)cc1Cl)C(=O)OC(C#N)c1cccc(Oc2ccccc2)c1 (stereo partly specified)
inactive: [1] | [2] | [17] | [4] | [5] | [6] | [9] | [12] | [16]

Cc1cccc(Cc2cnc[nH]2)c1C
not listed: [3] | [8] | [11] | [16] | [18] | [19] | [20]
inactive: all other assays above

CC(=O)[O][Pb]([c]1ccccc1)([c]1ccccc1)[c]1ccccc1
inactive: [19] | [7]
active: [1] 0.386 µM | [3] 0.969 µM | [17] 7.7 µM | [4] 4.86 µM | [5] 5.45 µM | [8] 24.3 µM | [9] 19.3 µM | [12] 4.33 µM | [13] 4.33 µM | [14] 4.9 µM | [15] 4.36 µM
